Measurements reported in PubChem BioAssay AID1159580 (chemical genetic matrix, 2015).
Among all 5,500 compounds or so, about 2,000 (36%) were called active. About 18% were inconclusive and are not listed. Rule as the data show it: active = normalized growth mostly below about 0.91 (no sharp cut-off); inconclusive = no clear call, values can overlap the other calls; inactive = mostly above about 0.92. The list shows a part of the results.

Test: chemical genetic growth profiling, strain panel (AID 1159580);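 also: tested at 20 µM; growth read once vehicle control cultures reached saturation at 30 °C; 1 = growth at the plate median or of vehicle wells; lower values mean less growth of the strain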
Details: growth OD

Measured: normalized growth

CCOP(=S)(OCC)Oc1ccc2c(C)c(Cl)c(=O)oc2c1
inactive: S. cerevisiae deletion strains, locus YJR075W, strain HOC1, stronger effect = lower value 0.945 | S. cerevisiae deletion strains, locus YKL009W, strain mrt4, stronger effect = lower value 0.952 | S. cerevisiae deletion strains, locus YKL068W, stronger effect = lower value 0.985 | S. cerevisiae deletion strains, locus YKL085W, strain MDH1 (second series), stronger effect = lower value 0.982 | S. cerevisiae deletion strains, locus YKL085W, strain MDH1, stronger effect = lower value 0.982 | S. cerevisiae deletion strains, locus YKL160W, strain elf1, stronger effect = lower value 1 | S. cerevisiae deletion strains, locus YKL190W, strain CNB1, stronger effect = lower value 0.983 | S. cerevisiae deletion strains, locus YKR001C, strain vps1, stronger effect = lower value 0.981 | S. cerevisiae deletion strains, locus YKR026C, strain gcn3, stronger effect = lower value 0.944 | S. cerevisiae deletion strains, locus YKR091W, strain srl3, stronger effect = lower value 0.973 | S. cerevisiae deletion strains, locus YLL001W, strain dnm1, stronger effect = lower value 0.988 | S. cerevisiae deletion strains, locus YLL026W, stronger effect = lower value 0.946 | S. cerevisiae deletion strains, locus YLL041C, strain sdh2, stronger effect = lower value 0.956 | S. cerevisiae deletion strains, locus YLR027C, strain aat2, stronger effect = lower value 0.935 | S. cerevisiae deletion strains, locus YLR039C, strain RIC1, stronger effect = lower value 0.94 | S. cerevisiae deletion strains, locus YLR058C, strain SHM2, stronger effect = lower value 0.971 | S. cerevisiae deletion strains, locus YLR102C, strain apc9, stronger effect = lower value 0.985 | S. cerevisiae deletion strains, locus YLR113W, strain HOG1, stronger effect = lower value 0.936 | S. cerevisiae deletion strains, locus YLR221C, strain rsa3, stronger effect = lower value 0.933 | S. cerevisiae deletion strains, locus YLR258W, strain gsy2, stronger effect = lower value 0.969 | S. cerevisiae deletion strains, locus YLR262C, strain YPT6 (second series), stronger effect = lower value 0.976 | S. cerevisiae deletion strains, locus YLR262C, strain YPT6, stronger effect = lower value 0.929 | S. cerevisiae deletion strains, locus YLR268W, strain sec22, stronger effect = lower value 0.965 | S. cerevisiae deletion strains, locus YLR320W, strain mms22, stronger effect = lower value 0.914 | S. cerevisiae deletion strains, locus YLR330W, strain CHS5, stronger effect = lower value 0.979 | S. cerevisiae deletion strains, locus YLR342W, strain FKS1 (second series), stronger effect = lower value 1.01 | S. cerevisiae deletion strains, locus YLR342W, strain FKS1, stronger effect = lower value 0.961 | S. cerevisiae deletion strains, locus YLR357W, strain rsc2, stronger effect = lower value 0.972 | S. cerevisiae deletion strains, locus YLR370C, strain arc18, stronger effect = lower value 0.944 | S. cerevisiae deletion strains, locus YLR371W, strain rom2, stronger effect = lower value 0.993 | S. cerevisiae deletion strains, locus YLR384C, strain iki3, stronger effect = lower value 0.983 | S. cerevisiae deletion strains, locus YLR418C, strain cdc73, stronger effect = lower value 0.956 | S. cerevisiae deletion strains, locus YML016C, strain PPZ1, stronger effect = lower value 0.983 | S. cerevisiae deletion strains, locus YML032C, strain rad52, stronger effect = lower value 0.979 | S. cerevisiae deletion strains, locus YML120C, strain ndi1, stronger effect = lower value 0.962 | S. cerevisiae deletion strains, locus YML124C, strain tub3, stronger effect = lower value 0.986 | S. cerevisiae deletion strains, locus YMR058W, strain fet3, stronger effect = lower value 0.957 | S. cerevisiae deletion strains, locus YMR078C, strain ctf18, stronger effect = lower value 0.979 | S. cerevisiae deletion strains, locus YMR125W, strain sto1, stronger effect = lower value 0.97 | S. cerevisiae deletion strains, locus YMR129W, stronger effect = lower value 0.97 | S. cerevisiae deletion strains, locus YMR205C, strain PFK2, stronger effect = lower value 0.955 | S. cerevisiae deletion strains, locus YMR223W, strain ubp8, stronger effect = lower value 0.987 | S. cerevisiae deletion strains, locus YMR231W, strain pep5, stronger effect = lower value 0.948 | S. cerevisiae deletion strains, locus YMR263W, strain SAP30, stronger effect = lower value 0.972 | S. cerevisiae deletion strains, locus YMR307W, strain GAS1, stronger effect = lower value 0.894 | S. cerevisiae deletion strains, locus YNL067W, strain RPL9B, stronger effect = lower value 0.981 | S. cerevisiae deletion strains, locus YNL071W, strain lat1, stronger effect = lower value 0.944 | S. cerevisiae deletion strains, locus YNL128W, strain TEP1, stronger effect = lower value 0.952 | S. cerevisiae deletion strains, locus YNL153C, strain GIM3, stronger effect = lower value 0.972 | S. cerevisiae deletion strains, locus YNL183C, strain NPR1, stronger effect = lower value 0.974 | S. cerevisiae deletion strains, locus YNL209W, strain ssb2, stronger effect = lower value 0.957 | S. cerevisiae deletion strains, locus YNL233W, strain BNI4, stronger effect = lower value 0.959 | S. cerevisiae deletion strains, locus YNL248C, strain rpa49, stronger effect = lower value 0.96 | S. cerevisiae deletion strains, locus YNL250W, strain rad50, stronger effect = lower value 0.98 | S. cerevisiae deletion strains, locus YNL271C, strain bni1, stronger effect = lower value 0.99 | S. cerevisiae deletion strains, locus YNL298W, strain CLA4, stronger effect = lower value 0.979 | S. cerevisiae deletion strains, locus YNL307C, strain MCK1, stronger effect = lower value 0.981 | S. cerevisiae deletion strains, locus YNL322C, strain KRE1 (second series), stronger effect = lower value 0.932 | S. cerevisiae deletion strains, locus YNL322C, strain KRE1, stronger effect = lower value 0.981 | S. cerevisiae deletion strains, locus YNR049C, strain mso1, stronger effect = lower value 0.954 | S. cerevisiae deletion strains, locus YNR052C, strain pop2, stronger effect = lower value 0.994 | S. cerevisiae deletion strains, locus YOL006C, strain TOP1, stronger effect = lower value 0.884 | S. cerevisiae deletion strains, locus YOL012C, strain htz1 1.3 | S. cerevisiae deletion strains, locus YOL147C, strain pex11, stronger effect = lower value 0.993 | S. cerevisiae deletion strains, locus YOR001W, strain rrp6, stronger effect = lower value 0.95 | S. cerevisiae deletion strains, locus YOR061W, strain CKA2, stronger effect = lower value 0.961 | S. cerevisiae deletion strains, locus YOR069W, strain VPS5, stronger effect = lower value 0.979 | S. cerevisiae deletion strains, locus YOR070C, strain gyp1, stronger effect = lower value 0.994 | S. cerevisiae deletion strains, locus YOR080W, strain dia2, stronger effect = lower value 0.959 | S. cerevisiae deletion strains, locus YOR083W, strain WHI5, stronger effect = lower value 0.991 | S. cerevisiae deletion strains, locus YOR106W, strain vam3, stronger effect = lower value 0.939 | S. cerevisiae deletion strains, locus YOR136W, strain idh2, stronger effect = lower value 0.977 | S. cerevisiae deletion strains, locus YOR144C, strain elg1, stronger effect = lower value 0.985 | S. cerevisiae deletion strains, locus YOR184W, strain ser1, stronger effect = lower value 0.976 | S. cerevisiae deletion strains, locus YOR231W, strain MKK1, stronger effect = lower value 1.03 | S. cerevisiae deletion strains, locus YOR265W, strain rbl2, stronger effect = lower value 0.94 | S. cerevisiae deletion strains, locus YOR270C, strain vph1, stronger effect = lower value 0.904 | S. cerevisiae deletion strains, locus YOR290C, strain snf2, stronger effect = lower value 0.928 | S. cerevisiae deletion strains, locus YOR316C, strain cot1, stronger effect = lower value 0.971 | S. cerevisiae deletion strains, locus YPL051W, strain arl3, stronger effect = lower value 0.963 | S. cerevisiae deletion strains, locus YPL055C, strain LGE1, stronger effect = lower value 0.948 | S. cerevisiae deletion strains, locus YPL078C, strain atp4, stronger effect = lower value 0.982 | S. cerevisiae deletion strains, locus YPL106C, strain sse1, stronger effect = lower value 0.957 | S. cerevisiae deletion strains, locus YPL240C, strain hsp82, stronger effect = lower value 0.95 | S. cerevisiae deletion strains, locus YPL241C, strain CIN2, stronger effect = lower value 0.982 | S. cerevisiae deletion strains, locus YPL256C, strain CLN2, stronger effect = lower value 1.03 | S. cerevisiae deletion strains, locus YPR119W, strain clb2, stronger effect = lower value 0.983 | S. cerevisiae deletion strains, locus YPR141C, strain kar3, stronger effect = lower value 0.951 | S. cerevisiae deletion strains, locus YPR163C, strain tif3, stronger effect = lower value 0.987 | S. cerevisiae deletion strains, locus YPR167C, strain met16, stronger effect = lower value 0.99 | S. cerevisiae deletion strains, strain wtn01, stronger effect = lower value 0.989 | S. cerevisiae strains, strain wild type, stronger effect = lower value 0.981
